Compounds with a hit are over-represented: about 5.4% of the library has one in this group of screens.
GAA850 FXN act – FXN promoter activators, primary screen, cell-based, luciferase luminescence, HEK293 lucGAA850; hit rate 0.56% among 360,000; activation, % at 6 µM; HEK293 lucGAA850 FXN promoter luciferase reporter, 24 h; percent of 10 µM SAHA response; AID 540364, 2011;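 active = activation above the average of all compounds screened plus 3 SD, cutoff fixed separately per campaign, cut at about 7.5% in these data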;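 also: 0% = DMSO wells and 100% = 10 µM SAHA wells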
AHR act – AHR activators, primary screen, cell-based, luminescence, luciferase reporter, human; AHR-responsive luciferase reporter cells; activation, % at 5 µM; hit rate 2.5% among 320,000; Aryl hydrocarbon receptor (Homo sapiens), P35869; in the data active = activation above about 47%;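 also: 0% = vehicle wells and 100% = reference agonist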
Target sequence (P35869 whole entry, looked up): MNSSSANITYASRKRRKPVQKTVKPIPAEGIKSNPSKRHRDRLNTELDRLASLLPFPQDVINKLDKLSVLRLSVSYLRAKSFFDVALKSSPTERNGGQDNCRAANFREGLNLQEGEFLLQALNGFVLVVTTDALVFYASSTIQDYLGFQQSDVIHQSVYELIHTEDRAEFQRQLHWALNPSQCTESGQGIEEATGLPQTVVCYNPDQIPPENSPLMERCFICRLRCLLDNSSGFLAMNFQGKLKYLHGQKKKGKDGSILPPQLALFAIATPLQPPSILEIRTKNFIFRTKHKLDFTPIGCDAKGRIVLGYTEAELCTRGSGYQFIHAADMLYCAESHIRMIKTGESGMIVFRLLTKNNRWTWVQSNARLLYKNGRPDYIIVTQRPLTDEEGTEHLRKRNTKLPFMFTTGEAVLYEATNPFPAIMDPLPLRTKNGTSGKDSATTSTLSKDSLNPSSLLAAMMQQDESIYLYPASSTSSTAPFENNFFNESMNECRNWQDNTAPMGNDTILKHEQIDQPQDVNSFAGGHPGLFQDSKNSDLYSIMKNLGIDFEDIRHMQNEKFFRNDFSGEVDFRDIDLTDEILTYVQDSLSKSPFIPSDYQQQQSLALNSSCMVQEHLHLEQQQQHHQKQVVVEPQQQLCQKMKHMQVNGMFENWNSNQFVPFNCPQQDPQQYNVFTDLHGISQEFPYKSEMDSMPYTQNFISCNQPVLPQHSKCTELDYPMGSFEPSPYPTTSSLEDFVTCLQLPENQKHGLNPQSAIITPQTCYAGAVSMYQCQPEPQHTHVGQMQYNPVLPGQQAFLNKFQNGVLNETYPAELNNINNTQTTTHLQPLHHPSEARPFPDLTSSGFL
DAX1 inh – DAX1 (NR0B1) inhibitors, primary screen, cell-based, HEK293, Gal4-DAX1, luciferase luminescence | hit rate 0.99% among 340,000 | HEK293 Gal4-DAX1 luciferase reporter | Nuclear receptor subfamily 0 group B member 1 (Homo sapiens), P51843 | AID 504766, 2011 | inhibition, % at 6.75 µM;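 active = inhibition above the mean over all tested compounds plus 3 SD, cut at about 4.2% in these data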;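 also: 0% = DAX1-transfected cells with DMSO and 100% = empty-vector control cells with DMSO; inhibition shows as a rise in luminescence from relieved DAX1 repression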
HSF1 inhib – HSF1 inhibitors in luciferase reporter cells, primary screen, cell-based, NIH3T3, luminescence. hit rate 0.77% among 300,000. NIH3T3-HGL HSE-luciferase, MG132-induced, luminescence 8 h; active compounds read low. activity change, negative = inhibition, % at 7.5 µM (by protocol);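 active = more than half of replicate wells show activity change below -50%, luminescence cut by over half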;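 also: luciferase reports HSF-1 transcriptional activity via heat shock element; 0% = median of DMSO wells and -100% = zero luminescence signal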
HSF1 activator – HSF-1 activators, primary screen, NIH3T3-HGL cells, MG132 stress, luminescence, single point; NIH3T3-HGL HSF-1 luciferase reporter, 8 h; 100% = twice DMSO control signal; activation, % at 9 µM; hit rate 1.7% among 300,000; AID 504408, 2011;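 active = mean replicate activation of at least 50% with a set share of replicates each reaching 50%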;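 also: 0% = median of the neutral control wells and 100% = twice that signal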
Numbers without * were called inactive; nt = no result given.

SMILES	GAA850 FXN act	AHR act	DAX1 inh	HSF1 inhib	HSF1 activator
c1ccc(N2CCN(c3nc4ccccc4[nH]3)CC2)nc1	4.1	4.9	0.6	15.3	63.2*
CCCCNC(=O)CNC(=S)N(Cc1ccccc1)Cc1cccs1	-0.7	5.1	-0.7	-71.3*	-78.6
CCc1cc(C(=O)N(Cc2ccccc2)c2c(N)n(CCOC)c(=O)[nH]c2=O)sc1C	-1.6	-2.4	-1.5	3.5	19.4
COc1ccc(-c2nc(C#N)c(NCCc3ccccc3)o2)cc1	3.3	17.9	0.9	19.1	34.1
COc1cc(NC(=O)c2cc(-c3ccco3)on2)c(OC)cc1Cl	-0.5	41.2	2.3	6.9	20.1
CCCc1nc(Nc2nc3ccccc3o2)nc(C)c1C(=O)OCC	5.6	13.3	0.9	32.8	63.9*
Cc1c(CNCCc2ccccc2Cl)c(C(=O)O)c(C)n1-c1ccccc1	-3.0	-0.5	-0.5	-9.3	-7.5
COC(=O)CNC(c1ccccc1)c1cc(Br)ccc1N (centres undefined)	0.0	-3.0	-0.5	24.3	73.7*
CC(C)c1nc2oc3ccccc3c(=O)c2c(=O)n1-c1ccccc1	-5.2	103.3*	0.0	9.8	2.9
O=C(Nc1ccc(Br)c(Cl)c1)c1ccco1	5.2	74.9*	3.5	9.4	26.4
CN(C)S(=O)(=O)c1ccc(C(=O)Nc2nc3ccccc3[nH]2)cc1	1.1	6.7	6.7*	21.5	30.5
CC(C)(C)c1ccc(/C=N/Nc2cccc(C(=O)O)c2)cc1	5.4	-4.1	-3.6	-57.0*	-64.1
Cc1ccsc1C(=O)N1CCCC1(C)C(=O)NCC(C)C (centres undefined)	-0.5	nt	nt	nt	nt
Cc1nc2oc3ccccc3c(=O)c2c(=O)n1Cc1ccccc1	3.4	-6.5	-1.1	-2.3	12.2
CCOC(=O)c1cc2nc(-c3ccco3)cc(C(F)(F)F)n2n1	-1.2	-0.2	-1.4	-89.0*	-91.5
Cc1ccc(OCC(=O)Nc2cccc(C)n2)c(C)c1	1.8	17.6	0.7	13.6	17.5
Cc1ccc2nc(-c3ccc(NC(=O)c4ccco4)cc3)[nH]c2c1	2.4	-10.5	2.1	19.8	34.4
COc1ccc2c(c1)c(C(C)=O)c(C)n2CCc1ccccc1	1.0	0.2	-3.4	2.1	-1.8
C#CCn1c(=NC(=O)c2sc3ccccc3c2Cl)sc2cc(S(N)(=O)=O)ccc21	2.8	-0.7	-0.3	-4.4	4.4
CN1CCN(C(=O)c2ccccc2-c2nc(-c3ccc(Cl)cc3)no2)CC1	3.0	14.6	0.1	-1.1	0.9
C=CCn1c(C)cc(C(=O)COc2ccc(C)nc2[N+](=O)[O-])c1C	-9.1	-7.8	-2.8	-53.7*	-60.4
COc1ccc(NS(=O)(=O)c2cn(C)cn2)cc1OC	-1.0	0.2	-0.8	-4.2	-5.5
Cc1c(OCC(=O)NC2CCN(Cc3ccccc3)CC2)ccc2c3c(c(=O)oc12)CCC3	-1.1	-2.2	0.4	-1.2	1.9
Cc1cccc(NC(=S)Nc2ccccn2)c1	3.3	58.1*	5.3*	30.0	58.5*
Cc1ccccc1CNC(=O)c1ccccc1C	1.9	2.9	-0.2	-2.0	7.5
SMILES	GAA850 FXN act	AHR act	DAX1 inh	HSF1 inhib	HSF1 activator
CCOC(=O)c1[nH]cc(-c2ccccc2)c1N1CCOCC1	0.8	48.6*	-0.7	nt	nt
Cc1cc(SCC(=O)c2ccc3c(c2)OCO3)nc2ccccc12	1.1	63.7*	-0.3	6.3	3.0
COc1ccc(C(=O)c2no[n+]([O-])c2C(=O)c2ccc(OC)cc2)cc1	0.3	5.4	-0.1	13.6	1.8
Cc1cc(F)c(F)c(C(=O)N2CCOCC2)c1Cl	-0.7	3.0	0.6	15.9	61.8*
COc1ccc(-n2cc(CNCCCn3ccnc3)c(-c3cccc(F)c3)n2)cc1	-0.6	9.4	5.4*	-1.8	9.2
O=C(O)c1ccc2c(=O)n3c(nc2c1)/C(=C/c1ccccc1OC(F)F)CC3	0.2	1.1	2.0	1.3	-5.8
COc1ccc(OC)c(S(=O)(=O)N2CCC(C(=O)NC3CC3)CC2)c1	-0.3	1.9	-0.7	13.3	45.6

Assay outcomes as filed in PubChem BioAssay.
